This is part of a sample that, as a whole, favours compounds with a hit. Of some 83,000 tested, about 20% had one in any assay.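 Cells were grown in 96-well plates and exposed to the test compound at a single concentration for 48 hours; results are reported as percent growth, with values below 10 considered active.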 Unmarked numbers belong to inactive results. Activity calls are given as the source filed them.

The subject of the assay is RPMI-8226 leukemia. The assay can be described thus: NCI-60 one-dose screen, 48 h (100 = growth as untreated, 0 = no growth, -100 = all killed). Conditions: 10 µM unless noted. How it is done: Growth inhibition of the RPMI-8226 human tumor cell line is measured as a screen for anti-cancer activity. Cells are grown in 96 well plates and exposed to the test compound for 48 hours. Compounds are tested at a single concentration, which is 10^-5 M for most compounds. The reported endpoint is percent growth (GI% or GIPRCNT), where numbers from 0 - 100% represent growth inhibition, and numbers from -100% - 0 represent cell death. For example, a value of 40 represents 60% growth inhibition. A value of 0 means no net growth occurred over the course of the experiment. A value of -40 indicates 40% of cells at the beginning of the experiment died by the end of the experiment. A value of -100 means all cells are dead at the end of the experiment.
NCI-60 Human Tumor Cell Lines Screen was performed using the standard one-dose NCI protocol, which is described in more detail at https://dtp.cancer.gov/discovery_development/nci-60/default.htm.
Compounds with GIPRCNT values below 10 were considered active. Activity score was based on GIPRCNT using the following formula: […]
Score is 0 for GIPRCNT values of 100 or above, 50 for GIPRCNT values of 0, and 100 for GIPRCNT values of -100.
Turning to `COc1ccc(C2=NN(/C=C3\SC(=O)NC3=Nc3ccc(F)cc3)C(c3ccc(F)cc3)C2)cc1` (stereo not given), the growth was 88.7%.
To `N#Cc1c(N)nc2c(c1N)C(c1ccc(F)cc1)c1ccc(N)cc1O2` (stereo not given) belongs 103%; to `O=S(=O)(Nc1ncccn1)c1ccc(NC2Nc3nc4ccccc4nc3S2)cc1` (stereo not given), 99%; to `FC(F)(F)c1cccc(Nc2nc(-c3ccccc3)nc3ncccc23)c1`, -39.8% (active).
With `Nc1ccc(-n2c(=O)oc3ccc(Cl)cc3c2=O)c(Cl)c1`, the growth is -27.3% (active).
To `COc1ccc(/C=C/C(=O)c2c(C)nc3ccccc3c2/C=C/c2ccccc2)c(OC)c1` belongs 66.1%; to `O=C(c1nc2ccccc2[nH]1)C1C(c2ccc(F)cc2)C2CC3CCCCC3N2[C@@]12C(=O)Nc1ccc(Cl)cc12` (stereo not given in full), 13.9%.
On to `O=C1C(=O)c2c(ccc3ccccc23)-c2ccccc21`, for which the growth is 4.32% (active).
On to `O=C1NC(=S)NC(=O)C1=Cc1cn(Cc2cn(Cc3cccc4ccccc34)nn2)c2ccccc12`, for which the growth was 104%.
Next, `O=C1NC(=O)C(=Cc2cn(Cc3cn(Cc4ccc(Cl)cc4Cl)nn3)c3ccccc23)C(=O)N1`: 83%; `COc1ccc(-c2cn3c(C(=O)Nc4ccccc4Cl)c(-c4ccccc4)c4c3n2CCCC4)cc1`: 68.5%.
For the molecule `CN(C)CCCNCc1ccc(-c2ccc(F)c(Cl)c2)o1`, the growth is -26.3% (active).
Turning to `CC1=C(C(=O)OCC2CCN(C(=O)OC(C)(C)C)CC2)[C@H](c2cccc(Br)c2)C2=C(CC(C)(C)CC2=O)N1`, the growth is 18.6%.
To `Cn1c(/C=C(\C#N)c2cccc(C(F)(F)F)c2)nc2c(N3CCOCC3)nc(Cl)nc21` belongs -23.4% (active).
To `COc1ccc(Cn2c(Br)c3c(c2-c2cc(OC)c(OC)c(OC)c2)CCc2sc(NC(C)=O)nc2-3)cc1` belongs 53.5%.
As to `Clc1ccc(Oc2ccc(Nc3ncnc4onc(-c5ccccc5)c34)cc2)c(Cl)c1`, the growth is 90.8%.
Consider `NC1C(N)C(N)C1N` (stereo not given), for which the growth is 93.3%.
Next, `COc1ccccc1CNC(=O)C1c2ccccc2C(=O)N(CC(C)C)C1c1cccs1` (stereo not given): 2.15% (active).
Next, `Cc1ccc(N=NC2C(=O)N(c3ccc(Cl)cc3)N(c3ccc(Cl)cc3)C2=O)cc1`: 78.1%; `CCOC(=O)C1(Cc2ccccc2)CCN(Cc2cccc(OC)c2O)CC1`: 9.49% (active); `CC(C)C[C@H](C(=O)N[C@@H](C)C(N)=O)N1CC=CCN(O)S1(=O)=O`: 106% [5 µM].
In the case of `O=C(CCc1nnc2sc(-c3ccc(Cl)cc3Cl)nn12)c1nc2ncccc2[nH]1`, the growth was -2.08% (active).
Next, `Oc1[nH]c2ccccc2c1N=Nc1nnc2n1N=C(c1ccccc1)CS2`: 92.8%; `CCC1=C[C@]2(C3CC(=O)N(c4ccccc4)C3=O)CC(C(C)(C)C)C[C@@H]2[C@@H]2C(=O)N(c3ccccc3)C(=O)[C@H]12` (stereo not given in full): 59.7%; `CCOC(=O)c1c2c(c(C)n1Cc1ccc(OC)cc1)-c1oncc1CC2`: 62.9%.
For `COc1cc2nc(NC3CCC3)nc(NC3CCN(C(C)C)CC3)c2cc1OC`, the growth is -7.43% (active).
To `CCOc1ccc2nc(C)cc(Nc3ccc(Br)cc3)c2c1` belongs 82.6%; to `COc1ccccc1N1C(=N)S/C(=C\c2ccc(OCc3ccccc3F)cc2)C1=O`, 70.1%; to `COc1ccc(Cn2cc(Cn3c(=O)c(-c4nc5ccccc5[nH]4)cc4ccccc43)nn2)c(OC)c1OC`, 16.1%.
Turning to `CCCCN1CCN(c2ccc3nc(-c4ccc5nc(-c6ccc(OCC)cc6)[nH]c5c4)[nH]c3c2)CC1`, the growth is -25.3% (active).
With `NC1(N2SC(S)=C3CCCC=C32)CCCCC1`, the growth was 95.8%.
In the case of `Cc1sc2ncnc(Sc3nc4ccccc4[nH]3)c2c1C`, the growth was -27.1% (active).
Next, `O=C(Nc1ccc(Cl)cc1F)c1cc(Br)ccc1O`: -13.5% (active).
To `CC1=C(CC(=O)c2cccc([N+](=O)[O-])c2)C(=O)c2ccccc2C1=O` belongs -7.18% (active); to `CCN1C(=O)N(CC)C2C1NN=c1s/c(=C3\C(=O)N(CC(C)(C)C)c4ccccc43)c(=O)n12` (stereo not given), 36.7%; to `CN1CCN(Cc2ccc(C(=O)Nc3cncc(C#Cc4cnc5cccnn45)c3)cc2C(F)(F)F)CC1`, 29%.
To `COc1c(B(O)O)cccc1-c1nc2ccc3n[nH]c(F)c3c2c2c1CCCC2` belongs 42.3%; to `COc1ccc2sc(N(Cc3cccnc3)C(=O)c3ccc(C#N)cc3)nc2c1`, 64.4%; to `OCCNc1nc(Nc2ccc(C3=NN(c4cc(Cl)cc(Cl)c4)C(c4ccc(C(F)(F)F)cc4)C3)cc2)nc(N2CCOCC2)n1` (stereo not given), 71.7%.
As for `CCOC(=O)C1=CN(C)C=C(C(=O)OCC)C1c1cc(Br)c(OCC)c(OC)c1`, the growth is 8.87% (active).

The record behind these values is PubChem BioAssay (NCI).
